Assay results: patent US20220098591, “STEM-LOOP COMPOSITIONS AND METHODS FOR INHIBITING VASCULAR ENDOTHELIAL GROWTN FACTOR” (DRIVE THERAPEUTICS LLC, published 2022)

molecular target: VEGF-A121 (Homo sapiens, UniProt P15692 SEQ:1-121); experiment: competition; TR-FRET; details: tags: glycan-biotinylated for SPR/FRET/AlphaLISA; Acro BioSystems, Biolegend; chain copies: 2 (stated); ssRNA; all G 2'-F; A,C,U 2'-OMe; 5' C6NH2; 3' idT
Procedure: Briefly, for competition TR-FRET, 2-fold dilutions of thermally equilibrated aptamers were made in TR-FRET Buffer (50 mM MOPS, pH 7.4, 125 mM NaCl, 5 mM KCl, 50 μM CHAPS, 0.1 mg/mL BSA, 1 mM CaCl₂, and 1 mM MgCl₂). 5 μL of aptamer or control solution was added to a 15 μL mix of glycan biotinylated […] (5 nM final), ALEXA FLUOR® 647-labeled Aptamer (30 nM final), and Streptavidin-Eu (Perkin Elmer; 2.5 nM final) in a black wall low volume 384 well plate (Greiner). For control, 5 μl of 1000-fold excess of unlabeled parent aptamer or 5 μl TR-FRET buffer alone was added to the mix of ALEXA FLUOR® 647-labeled aptamer, biotin-VEGF-A, and Streptavidin-Eu. The plate was covered with a plate seal and subsequently incubated in the dark for 1 hour at room temperature. The plate was read on a Biotek CYTATION™ 5 plate reader. Samples were excited at 330 nm and fluorescent values were collected at 665 nm. Data analysis was performed by subtracting the background value and plotting as percent inhibition, normalized to baseline in the absence of competitor. The values were fit by [Inhibitor] vs. response-Variable slope (four parameters) using GraphPad Prism Version 7.0 and then normalized to aptamer control to obtain an IC₅₀ relative to parent aptamer. Data is presented as log values of relative IC₅₀.
Activity of each of these variants were tested using a time resolved competition TR-FRET assay, as described in Example 7, in which a labeled parent was competed with increasing concentrations of unlabeled variants for binding to VEGF-A₁₂₁.

Sequence of VEGF-A121 (P15692 other isoform, or with tags, fused parts or gaps): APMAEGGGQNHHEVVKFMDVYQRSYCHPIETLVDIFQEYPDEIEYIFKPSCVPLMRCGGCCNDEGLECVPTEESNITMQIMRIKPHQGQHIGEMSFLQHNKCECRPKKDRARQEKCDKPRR

| Sequence | binding signal |
| --- | --- |
| AGGCCGCCUCCGCGCGGAGAGGUUUCAUUAUCUCGUUUGGCGGCUU | ~7 fold worse IC50 vs Aptamer 26 |
| AGGCCGCCUCCGCGCGGAGGGGUUCAUAUCCCGUUUGGCGGCUU | ~8 fold worse IC50 vs Aptamer 26 |
| AGGCCGCCUCCGCGCGGAGAGGGUUCAUUCCCUCGUUUGGCGGCUU | ~9 fold worse IC50 vs Aptamer 26 |
| AGGCCGCCUCCGUGCGGAGGGGUUUCAUUAUCCCGUUUGGCGGCUU | 4 fold worse IC50 vs Aptamer 26 |
| AGGCCGCCUCCGCGCGGACCGGUUUCAUUACCGGGUUUGGCGGCUU | ~9 fold worse IC50 vs Aptamer 26 |
